Reference: ChEMBL document CHEMBL3433997, “St. Jude Leishmania screening dataset” (2016)

Legend:
Type in all cases: functional
[1] = molecular target: Solute carrier family 2, facilitated glucose transporter member 1 (Homo sapiens) (UniProt P11166); assay: ST_JUDE_LEISH: Cytotoxicity at 2uM final concentration against transgenic Leishmania Mexicana promastigotes LmGLUT1 that are glucose transport deficient and complemented with the human glucose transporter GLUT1. Activity is measured by DNA content using SYBR green in vitro
Solute carrier family 2, facilitated glucose transporter member 1 (Homo sapiens), sequence (P11166 whole entry): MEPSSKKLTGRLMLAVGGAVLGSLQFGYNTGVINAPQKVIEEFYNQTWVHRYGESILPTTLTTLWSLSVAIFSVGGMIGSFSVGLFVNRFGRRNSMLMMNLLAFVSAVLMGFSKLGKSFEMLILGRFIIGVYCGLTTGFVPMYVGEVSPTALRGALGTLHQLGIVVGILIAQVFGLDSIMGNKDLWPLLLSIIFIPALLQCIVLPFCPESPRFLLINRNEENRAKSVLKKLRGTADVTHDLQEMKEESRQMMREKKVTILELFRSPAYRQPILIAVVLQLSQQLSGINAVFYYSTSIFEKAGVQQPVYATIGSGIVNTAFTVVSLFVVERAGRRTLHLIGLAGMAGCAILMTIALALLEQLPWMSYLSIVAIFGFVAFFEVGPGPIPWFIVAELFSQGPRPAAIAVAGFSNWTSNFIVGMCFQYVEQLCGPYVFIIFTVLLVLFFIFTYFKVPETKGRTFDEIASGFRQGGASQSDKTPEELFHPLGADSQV

[2] = molecular target: Hexose transporter 1 (Plasmodium falciparum) (UniProt O97467); assay: ST_JUDE_LEISH: Cytotoxicity at 2uM final concentration against transgenic Leishmania Mexicana promastigotes LmPfHT that are glucose transport deficient and complemented with the Plasmodium falciparum hexose transporter. Activity is measured by DNA content using SYBR green in vitro
[3] = molecular target: Glucose transporter (Leishmania mexicana) (UniProt O61059); assay: ST_JUDE_LEISH: Cytotoxicity at 2uM final concentration against transgenic Leishmania Mexicana promastigotes LmGT2 that are glucose transport deficient and complemented with the L. Mexicana glucose transporter 2. Activity is measured by DNA content using SYBR green in vitro

**Q.** What does the source list for NC(=O)c1cccc(Nc2nccc(Nc3ccc(Oc4ccc5ccccc5c4)cc3)n2)c1?
**A.** inhibition [1]: 5.67%; inhibition [2]: 4.45%; inhibition [3]: 0.97%

**Q.** With c1nc(CCNc2nc(Nc3ccc4c(c3)OCO4)nc(NC3CCCC3)n2)c[nH]1 as the compound, how does the inhibition [1] read?
**A.** 1.6%

**Q.** What about the inhibition [2] of the same compound?
**A.** 2.73%

**Q.** And the inhibition [3]?
**A.** 0.99%

**Q.** How did the inhibition [1] turn out when CC(=O)Nc1ccc(CN(Cc2ccc(F)cc2)Cc2ccc3c(c2)OCO3)cc1 was run?
**A.** 2.71%

**Q.** And the inhibition [2]?
**A.** 1.82%

**Q.** And the inhibition [3]?
**A.** 3.2%

**Q.** What does the source list for CCOc1c(N2CCN(CCCCNC(=O)c3ccc(NC(=O)c4ccc(Cl)cc4)cc3)CC2)ccc2ccccc12?
**A.** inhibition [1]: 0.72%; inhibition [2]: 0.48%; inhibition [3]: 0.9%

**Q.** How did the inhibition [1] turn out when CS(=O)(=O)c1ccc(CCNCc2ccc(-c3ccc(CN(C(=O)C4CCCC4)C4CCN(Cc5ccccc5)CC4)cc3)nc2)cc1 was run?
**A.** 0.69%

**Q.** What about the inhibition [2] of the same compound?
**A.** 0.71%

**Q.** What about the inhibition [3] of the same compound?
**A.** -2.64%

**Q.** With Cc1cc(C2CCN(CCCCNC(=O)c3ccc(NC(=O)c4ccc(Cl)cc4)cc3)CC2)c(C)cc1OCc1ccccn1 as the compound, how does the inhibition [1] read?
**A.** 2.54%

**Q.** What about the inhibition [2] of the same compound?
**A.** 2.64%

**Q.** And the inhibition [3]?
**A.** 0.11%

**Q.** For O=C(Nc1ccc(Cl)cc1)Nc1ccc(OCC(O)CN2CCCCC2)cc1 (stereo unspecified), which inhibition [1] is on record?
**A.** 7.33%

**Q.** And the inhibition [2]?
**A.** 8.27%

**Q.** And the inhibition [3]?
**A.** 7.64%

**Q.** CCOC(=O)c1c(C)noc1Nc1cccc(C)c1C was tested. Which inhibition [1] did it give?
**A.** -3.16%

**Q.** And the inhibition [2]?
**A.** -1.56%

**Q.** And the inhibition [3]?
**A.** -4.02%

**Q.** For CC1(C)N=C(N)N=C(N)N1OCc1cccc(C#N)c1, which inhibition [1] is on record?
**A.** 2.81%

**Q.** What about the inhibition [2] of the same compound?
**A.** 0.82%

**Q.** What about the inhibition [3] of the same compound?
**A.** 1.5%

**Q.** What does the source list for CCNc1cc(C(=O)N[C@@H](Cc2ccccc2)[C@H](O)CNC(C)Cc2cccc(Cl)c2)cc(N2CCCCS2(=O)=O)c1 (stereo partly specified)?
**A.** inhibition [1]: 0.81%; inhibition [2]: 2.5%; inhibition [3]: -1.63%

**Q.** What does the source list for Cc1cc(-c2cc(-c3ccc(OCCN(C)C)cc3)[nH]c2-c2ccc3c(c2)CCC3=NO)ccn1?
**A.** inhibition [1]: 4.92%; inhibition [2]: 3.52%; inhibition [3]: 2.39%

**Q.** How did the inhibition [1] turn out when CC(C)CCCC(C)(C)NC[C@@H](O)[C@H](Cc1ccccc1)NC(=O)c1cccc(CCC2CC2)c1 was run?
**A.** 3.16%

**Q.** And the inhibition [2]?
**A.** 4.54%

**Q.** What about the inhibition [3] of the same compound?
**A.** 4.06%
